Laboratory results taken from PubChem BioAssay (EPA / NIEHS).
The source made the active and inactive calls. The calls were made as follows: active = hit-call score of the fitted dose curve at least 0.9, where 1 is the maximum; inactive = score below 0.9.

Experiments:
Conditions in all cases: mRNA level, 48 h; actives raise or lower the signal
[1] = read-out: Lipoprotein lipase (LPL), LPL (gene 4023); assay: LTEA_HepaRG_LPL: Life Technologies and Expression Analysis (LTEA) Assay for Lipoprotein lipase (LPL) using HepaRG (AID 2283515)
In short: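 LPL transcript levels quantified by TaqMan qRT-PCR against three housekeeping genes after 48 h chemical treatment of HepaRG cells. Eight-point half-log series from 100 uM in 0.5% DMSO, tested in duplicate; bidirectional fitting versus vehicle.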

[2] = read-out: MicroRNA 122 (MIR122), gene 406906; assay: LTEA_HepaRG_MIR122: Life Technologies and Expression Analysis (LTEA) Assay for MicroRNA 122 (MIR122) using HepaRG (AID 2283516); also: the transcript read is the microRNA miR-122
In short: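 Expression measured by microfluidic qRT-PCR with three housekeeping genes for normalisation, after 48 h treatment of HepaRG cultures. Eight concentrations (top 100 uM, half-log steps, 0.5% DMSO vehicle) in duplicate; gain or loss fitted relative to vehicle.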

[3] = read-out: matrix metalloproteinase-10 (MMP10), MMP10 (gene 4319); assay: LTEA_HepaRG_MMP10: Life Technologies and Expression Analysis (LTEA) Assay for matrix metalloproteinase-10 (MMP10) using HepaRG (AID 2283517)
In short: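 Expression measured by TaqMan qRT-PCR with ACTB/GAPDH/POLR2A normalisation after 48 h chemical exposure of HepaRG cells. Eight half-log concentrations, top 100 uM, 0.5% DMSO vehicle, duplicates; gain or loss fitted against vehicle.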

MYC, MYC (gene 4609) = assay: LTEA_HepaRG_MYC: Life Technologies and Expression Analysis (LTEA) Assay for MYC using HepaRG (AID 2283518)
In short: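 Differentiated HepaRG cells exposed 48 h in serum-free induction medium to 8 concentrations (top 100 uM, half-log steps; 0.5% DMSO), duplicate. MYC mRNA measured by Fluidigm qRT-PCR, normalized to ACTB, GAPDH, POLR2A; bidirectional fit versus DMSO.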

[4] = read-out: matrix metalloproteinase-3 (MMP3), MMP3 (gene 4314); assay: LTEA_HepaRG_MMP3: Life Technologies and Expression Analysis (LTEA) Assay for matrix metalloproteinase-3 (MMP3) using HepaRG (AID 2283519)
In short: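 Fluidigm-based TaqMan qRT-PCR, normalized to ACTB, GAPDH and POLR2A and fitted bidirectionally versus 0.5% DMSO, measured transcript levels. Treatment: duplicate 48 h exposures of HepaRG cells, ~100,000/well, to eight half-log concentrations topping at 100 uM.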

[5] = read-out: Paternally Expressed 10 (PEG10), PEG10 (gene 23089); assay: LTEA_HepaRG_PEG10: Life Technologies and Expression Analysis (LTEA) Assay for Paternally Expressed 10 (PEG10) using HepaRG (AID 2283520)
In short: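 PEG10 transcript measured by Fluidigm qRT-PCR, normalized to three housekeeping genes, in HepaRG cells treated 48 h (highest 100 uM, half-log steps, 0.5% DMSO vehicle). Cells plated 48 h before switching to serum-free induction medium.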

[6] = read-out: Nuclear factor NF-kappa-B p105 subunit (Homo sapiens) (UniProt P19838); assay: LTEA_HepaRG_NFKB1: Life Technologies and Expression Analysis (LTEA) Assay for Nuclear Factor Kappa B Subunit 1 (NFKB1) using HepaRG (AID 2283521)
In short: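 HepaRG, 48 h exposure; 8-pt half-log series from 100 uM in 0.5% DMSO; duplicates. Readout: NFKB1 mRNA by qRT-PCR (Fluidigm arrays), housekeeping-normalized. Gain/loss fit vs DMSO baseline.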

[7] = read-out: Protein phosphatase 2A (PPP2R4), PTPA (gene 5524); assay: LTEA_HepaRG_PPP2R4: Life Technologies and Expression Analysis (LTEA) Assay for Protein phosphatase 2A (PPP2R4) using HepaRG (AID 2283522)
In short: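 Expression was quantified by Fluidigm qRT-PCR normalised to three housekeeping genes after 48 h treatment. Human HepaRG cells received an 8-point series from 100 µM downward by half-logs, in duplicate with 0.5% DMSO vehicle and 1 mM phenobarbital as induction control.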

[8] = read-out: Phosphatase and tensin (PTEN), PTEN (gene 5728); assay: LTEA_HepaRG_PTEN: Life Technologies and Expression Analysis (LTEA) Assay for Phosphatase and tensin (PTEN) using HepaRG (AID 2283523)
In short: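 Read-out: TaqMan qRT-PCR of PTEN transcript, normalized to three housekeeping genes, fitted in both directions against 0.5% DMSO. Differentiated human HepaRG cultures received chemicals for 48 h, eight-point half-log series topping at 100 uM.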

[9] = read-out: solute carrier (SLC22A1), SLC22A1 (gene 6580); assay: LTEA_HepaRG_SLC22A1: Life Technologies and Expression Analysis (LTEA) Assay for solute carrier (SLC22A1) using HepaRG (AID 2283524)
In short: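 Transcript level of SLC22A1 quantified by qRT-PCR (normalized to three housekeeping genes) after 48 h chemical exposure of HepaRG cells, eight concentrations up to 100 µM, half-log steps, 0.5% DMSO vehicle. Gain or loss relative to DMSO fitted bidirectionally.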

[10] = read-out: Pyruvate Dehydrogenase Kinase 4 (PDK4), PDK4 (gene 5166); assay: LTEA_HepaRG_PDK4: Life Technologies and Expression Analysis (LTEA) Assay for Pyruvate Dehydrogenase Kinase 4 (PDK4) using HepaRG (AID 2283525)
In short: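 Readout is qRT-PCR of PDK4 transcript, normalized to three housekeeping genes, with bidirectional fitting against 0.5% DMSO vehicle. Differentiated HepaRG cells were treated 48 h in serum-free induction medium, duplicate wells, eight-point half-log series topping at 100 uM.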

[11] = read-out: NAD(P)H dehydrogenase [quinone] 1 (NQO1), NQO1 (gene 1728); assay: LTEA_HepaRG_NQO1: Life Technologies and Expression Analysis (LTEA) Assay for NAD(P)H dehydrogenase [quinone] 1 (NQO1) using HepaRG (AID 2283526)
In short: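 NQO1 transcript induction or loss measured by TaqMan qRT-PCR, referenced to three housekeeping genes and fitted bidirectionally against 0.5% DMSO. HepaRG cultures exposed 48 h, duplicate, eight-point half-log series, top 100 uM.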

[12] = read-out: Nuclear factor erythroid 2-related factor 2 (Homo sapiens) (UniProt Q16236); assay: LTEA_HepaRG_NFE2L2: Life Technologies and Expression Analysis (LTEA) Assay for Nuclear factor erythroid 2-related factor 2 (NFE2L2) Transcription Factor using HepaRG (AID 2283527);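 also: TaqMan qRT-PCR transcript level normalised to ACTB GAPDH and POLR2A housekeeping genes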
In short: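 NFE2L2 transcript level was read by qRT-PCR (housekeeping ACTB/GAPDH/POLR2A normalisation) after 48 h chemical treatment of HepaRG in serum-free induction medium. Duplicate 8-point half-log curves, top 100 uM, 0.5% DMSO vehicle; up- or down-regulation fitted against vehicle.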

[13] = read-out: succinate dehydrogenase complex iron sulfur subunit B (SDHB), SDHB (gene 6390); assay: LTEA_HepaRG_SDHB: Life Technologies and Expression Analysis (LTEA) Assay for succinate dehydrogenase complex iron sulfur subunit B (SDHB) using HepaRG (AID 2283528)
In short: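 Readout is SDHB transcript level by qRT-PCR, normalised to three housekeeping genes and fitted bidirectionally against 0.5% DMSO vehicle. Human HepaRG cells were treated for 48 h at up to 100 uM.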

[14] = read-out: Signal transducer and activator of transcription 3 (Homo sapiens) (UniProt P40763); assay: LTEA_HepaRG_STAT3: Life Technologies and Expression Analysis (LTEA) Assay for Signal transducer and activator of transcription (STAT3) using HepaRG (AID 2283529)
In short: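 STAT3 transcript quantified by qRT-PCR against three housekeeping genes (ACTB, GAPDH, POLR2A), fitted both directions relative to DMSO. HepaRG cultures exposed 48 h to eight half-log concentrations, top 100 uM, 0.5% DMSO, serum-free induction medium.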

[15] = read-out: solute carrier (SLCO1B1), SLCO1B1 (gene 10599); assay: LTEA_HepaRG_SLCO1B1: Life Technologies and Expression Analysis (LTEA) Assay for solute carrier (SLCO1B1) using HepaRG (AID 2283530)
In short: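 Differentiated human HepaRG cells were exposed for 48 h in serum-free induction medium to eight half-log concentrations, top 100 uM, in 0.5% DMSO. SLCO1B1 mRNA was measured by qRT-PCR, normalized to ACTB, GAPDH and POLR2A, and fitted bidirectionally against DMSO.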

[16] = read-out: sulfotransferase 2A1 (SULT2A1), SULT2A1 (gene 6822); assay: LTEA_HepaRG_SULT2A1: Life Technologies and Expression Analysis (LTEA) Assay for sulfotransferase 2A1 (SULT2A1) using HepaRG (AID 2283531)
In short: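 HepaRG human liver cells, 48 h exposure in serum-free induction medium to 8 half-log concentrations topping at 100 µM (0.5% DMSO), duplicate wells. SULT2A1 mRNA measured by TaqMan qRT-PCR, normalized to ACTB/GAPDH/POLR2A; bidirectional fit against DMSO.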

[17] = read-out: Transforming Growth Factor (TGFA), TGFA (gene 7039); assay: LTEA_HepaRG_TGFA: Life Technologies and Expression Analysis (LTEA) Assay for Transforming Growth Factor (TGFA) using HepaRG (AID 2283532)
In short: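 TGFA transcript quantified by qRT-PCR (Fluidigm arrays) against three housekeeping genes, after 48 hours chemical treatment of HepaRG cells. Top concentration 100 uM with half-log dilutions, 8 points, duplicates, 0.5% DMSO.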

[18] = read-out: Transforming Growth Factor (TGFB1), TGFB1 (gene 7040); assay: LTEA_HepaRG_TGFB1: Life Technologies and Expression Analysis (LTEA) Assay for Transforming Growth Factor (TGFB1) Transporter using HepaRG (AID 2283533)
In short: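 Differentiated HepaRG cells exposed 48 hr in serum-free induction medium to eight half-log concentrations up to 100 uM (0.5% DMSO), duplicate; TGFB1 mRNA by TaqMan qRT-PCR normalised to ACTB, GAPDH, POLR2A; bidirectional fit against DMSO.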

TIMP1, TIMP1 (gene 7076) = assay: LTEA_HepaRG_TIMP1: Life Technologies and Expression Analysis (LTEA) Assay for TIMP1 using HepaRG (AID 2283534);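 also: TaqMan qRT-PCR signal normalized to ACTB GAPDH and POLR2A housekeeping genes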
In short: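 Differentiated HepaRG cells exposed 48 h in serum-free induction medium, duplicates, eight half-log concentrations from 100 uM in 0.5% DMSO. TIMP1 mRNA by qRT-PCR normalized to ACTB, GAPDH, POLR2A; bidirectional fitting against DMSO.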

Measured: outcome

Chain of Nuclear factor NF-kappa-B p105 subunit (Homo sapiens) (P19838 whole entry, looked up): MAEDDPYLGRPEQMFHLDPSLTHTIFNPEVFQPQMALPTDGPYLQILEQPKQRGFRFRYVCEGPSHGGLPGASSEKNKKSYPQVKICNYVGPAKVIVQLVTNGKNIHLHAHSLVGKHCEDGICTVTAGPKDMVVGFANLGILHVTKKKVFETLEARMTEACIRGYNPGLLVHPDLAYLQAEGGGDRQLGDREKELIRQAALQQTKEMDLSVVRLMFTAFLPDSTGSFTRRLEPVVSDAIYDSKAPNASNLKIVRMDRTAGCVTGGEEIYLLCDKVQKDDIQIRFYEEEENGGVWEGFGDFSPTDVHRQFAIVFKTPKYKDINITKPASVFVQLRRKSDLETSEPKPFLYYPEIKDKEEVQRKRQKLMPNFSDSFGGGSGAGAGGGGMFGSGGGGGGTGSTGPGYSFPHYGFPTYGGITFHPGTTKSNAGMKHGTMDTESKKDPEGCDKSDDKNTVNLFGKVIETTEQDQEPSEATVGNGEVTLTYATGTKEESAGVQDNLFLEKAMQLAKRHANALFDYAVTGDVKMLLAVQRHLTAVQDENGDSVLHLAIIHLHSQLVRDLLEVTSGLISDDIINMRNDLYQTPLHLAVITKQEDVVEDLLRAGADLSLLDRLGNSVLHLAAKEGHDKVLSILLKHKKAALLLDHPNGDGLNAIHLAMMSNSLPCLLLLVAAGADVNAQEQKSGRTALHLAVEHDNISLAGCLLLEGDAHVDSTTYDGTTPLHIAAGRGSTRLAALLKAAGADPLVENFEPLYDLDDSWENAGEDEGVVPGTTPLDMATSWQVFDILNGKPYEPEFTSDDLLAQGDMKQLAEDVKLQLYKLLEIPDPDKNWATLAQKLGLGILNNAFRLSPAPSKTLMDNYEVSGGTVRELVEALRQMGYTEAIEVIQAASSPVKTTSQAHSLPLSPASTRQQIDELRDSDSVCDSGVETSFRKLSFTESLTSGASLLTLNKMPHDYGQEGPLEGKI
Chain of Nuclear factor erythroid 2-related factor 2 (Homo sapiens) (Q16236 whole entry, looked up): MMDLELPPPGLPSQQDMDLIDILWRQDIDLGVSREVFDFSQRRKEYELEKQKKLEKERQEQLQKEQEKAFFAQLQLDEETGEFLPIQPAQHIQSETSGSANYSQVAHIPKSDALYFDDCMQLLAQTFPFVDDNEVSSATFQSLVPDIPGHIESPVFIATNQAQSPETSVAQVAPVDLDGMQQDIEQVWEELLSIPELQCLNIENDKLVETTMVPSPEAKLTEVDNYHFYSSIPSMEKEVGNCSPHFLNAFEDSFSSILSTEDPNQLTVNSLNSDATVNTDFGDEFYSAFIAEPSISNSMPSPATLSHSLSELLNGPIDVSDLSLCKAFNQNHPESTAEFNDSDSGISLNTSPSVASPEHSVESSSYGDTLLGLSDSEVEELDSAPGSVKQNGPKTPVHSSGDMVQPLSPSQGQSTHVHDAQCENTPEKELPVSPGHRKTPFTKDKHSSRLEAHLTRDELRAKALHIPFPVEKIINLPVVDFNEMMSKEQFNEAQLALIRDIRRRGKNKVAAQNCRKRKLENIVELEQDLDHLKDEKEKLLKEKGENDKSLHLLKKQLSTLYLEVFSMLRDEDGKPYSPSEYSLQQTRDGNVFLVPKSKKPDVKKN
Chain of Signal transducer and activator of transcription 3 (Homo sapiens) (P40763 whole entry, looked up): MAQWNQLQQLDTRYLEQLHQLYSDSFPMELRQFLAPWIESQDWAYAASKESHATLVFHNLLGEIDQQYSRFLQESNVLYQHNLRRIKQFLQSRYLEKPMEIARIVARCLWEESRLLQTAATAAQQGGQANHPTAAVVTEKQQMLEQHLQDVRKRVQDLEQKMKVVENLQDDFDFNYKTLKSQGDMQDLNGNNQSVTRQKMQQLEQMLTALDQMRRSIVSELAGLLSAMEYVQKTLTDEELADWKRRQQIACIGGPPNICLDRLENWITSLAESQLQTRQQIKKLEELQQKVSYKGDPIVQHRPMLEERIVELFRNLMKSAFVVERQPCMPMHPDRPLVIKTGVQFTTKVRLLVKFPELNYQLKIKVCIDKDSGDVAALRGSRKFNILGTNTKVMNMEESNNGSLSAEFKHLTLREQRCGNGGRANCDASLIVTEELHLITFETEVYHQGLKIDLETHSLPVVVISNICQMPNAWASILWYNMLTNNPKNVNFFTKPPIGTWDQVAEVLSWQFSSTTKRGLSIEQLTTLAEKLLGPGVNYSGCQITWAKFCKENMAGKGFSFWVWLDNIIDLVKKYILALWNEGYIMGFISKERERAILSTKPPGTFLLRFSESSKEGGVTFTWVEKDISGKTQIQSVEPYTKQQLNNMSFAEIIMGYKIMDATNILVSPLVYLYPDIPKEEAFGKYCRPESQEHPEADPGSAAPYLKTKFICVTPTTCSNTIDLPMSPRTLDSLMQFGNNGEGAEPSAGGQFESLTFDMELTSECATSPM

O=[N+]([O-])c1ccc(Cl)cc1
inactive: all assays above
